Data from PubChem BioAssay (EPA / NIEHS).
Calls of active or inactive are those of the source. Rule for the calls: active = hit-call score of the fitted dose curve at least 0.9, where 1 is the maximum; inactive = score below 0.9.

What was measured:
[1] = read-out: Tissue plasminogen activator (tPA), PLAT (gene 5327); test: BSK_BE3C_tPA: BioMAP Diversity Plus: BE3C Assay for Tissue plasminogen activator (tPA) Biomarker Activity (AID 2283041); conditions: primary human bronchial epithelial cells; actives raise or lower the signal
In short: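 Bidirectional curve fitting relative to DMSO defined activity, with tPA detected by ELISA in chemically treated human bronchial epithelial primary cells at 24 hours.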

[2] = read-out: Interleukin-8 (IL8), CXCL8 (gene 3576); test: BSK_CASM3C_IL8: BioMAP Diversity Plus: CASM3C Assay for Interleukin-8 (IL8) Biomarker Activity (AID 2283042); conditions: primary human coronary artery smooth muscle cells; actives raise or lower the signal;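 note: IL-8 protein level quantified by ELISA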
[3] = read-out: Human Leukocyte Antigen - DR isotype (HLADR), HLA-DRA (gene 3122); test: BSK_CASM3C_HLADR: BioMAP Diversity Plus: CASM3C Assay for Human Leukocyte Antigen - DR isotype (HLADR) Biomarker Activity (AID 2283043); conditions: primary human coronary artery smooth muscle cells; actives raise or lower the signal;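 note: cell-surface HLA-DR protein level quantified by ELISA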
[4] = read-out: Macrophage colony-stimulating factor (MCSF), CSF1 (gene 1435); test: BSK_CASM3C_MCSF: BioMAP Diversity Plus: CASM3C Assay for Macrophage colony-stimulating factor (MCSF) Biomarker Activity (AID 2283044); conditions: primary human coronary artery smooth muscle cells; actives raise or lower the signal;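 note: M-CSF protein amount quantified by ELISA after 24 h exposure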
[5] = read-out: Low-density lipoprotein receptor (LDLR), LDLR (gene 3949); test: BSK_CASM3C_LDLR: BioMAP Diversity Plus: CASM3C Assay for Low-density lipoprotein receptor (LDLR) Biomarker Activity (AID 2283045); conditions: primary human coronary artery smooth muscle cells; actives raise or lower the signal;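 note: LDLR protein level on the cell surface quantified by ELISA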
[6] = read-out: Monocyte Chemoattractant Protein-1 (MCP1), CCL2 (gene 6347); test: BSK_CASM3C_MCP1: BioMAP Diversity Plus: CASM3C Assay for Monocyte Chemoattractant Protein-1 (MCP1) Biomarker Activity (AID 2283046); conditions: primary human coronary artery smooth muscle cells; actives raise or lower the signal;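 note: MCP-1 level quantified by ELISA 24 h after dosing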
[7] = BSK_CASM3C_Proliferation: Cell Proliferation Assessment in the BioMAP Diversity Plus: CASM3C Assay (AID 2283047); conditions: primary human coronary artery smooth muscle cells;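 note: sulforhodamine B total protein stain as relative cell number at 560 nm; sub-confluent cells exposed 48 h before staining; fitted both ways against DMSO so gain or loss of cell number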
[8] = read-out: Monokine induced gamma interferon (MIG), CXCL9 (gene 4283); test: BSK_CASM3C_MIG: BioMAP Diversity Plus: CASM3C Assay for Monokine induced gamma interferon (MIG) Biomarker Activity (AID 2283048); conditions: primary human coronary artery smooth muscle cells; actives raise or lower the signal;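 note: MIG protein level measured by ELISA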
[9] = read-out: serum amyloid A (SAA), SAA1 (gene 6288); test: BSK_CASM3C_SAA: BioMAP Diversity Plus: CASM3C Assay for serum amyloid A (SAA) Biomarker Activity (AID 2283049); conditions: primary human coronary artery smooth muscle cells; actives raise or lower the signal;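 note: SAA protein level quantified by ELISA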
[10] = BSK_CASM3C_SRB: Viability Assessment in the BioMAP Diversity Plus: CASM3C Assay (AID 2283050); conditions: primary human coronary artery smooth muscle cells;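 note: total protein by SRB staining as cytotoxicity measure in parallel cultures; cells exposed to compound for 24 h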
[11] = read-out: Thrombomodulin, THBD (gene 7056); test: BSK_CASM3C_Thrombomodulin: BioMAP Diversity Plus: CASM3C Assay for Thrombomodulin Biomarker Activity (AID 2283051); conditions: primary human coronary artery smooth muscle cells; actives raise or lower the signal;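 note: thrombomodulin protein level measured by ELISA 24 h after dosing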
[12] = read-out: Tissue Factor, F3 (gene 2152); test: BSK_CASM3C_TissueFactor: BioMAP Diversity Plus: CASM3C Assay for Tissue Factor Biomarker Activity (AID 2283052); conditions: primary human coronary artery smooth muscle cells; actives raise or lower the signal;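 note: cell surface tissue factor protein level read by ELISA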
[13] = read-out: Interferon-gamma inducible Protein 10 (IP10), CXCL10 (gene 3627); test: BSK_hDFCGF_IP10: BioMAP Diversity Plus: hDFCGF Assay for Interferon-gamma inducible Protein 10 (IP10) Biomarker Activity (AID 2283053); conditions: primary human foreskin fibroblasts; actives raise or lower the signal
In short: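 IP-10 levels, quantified by ELISA, are taken from human foreskin fibroblast cultures 24 h after chemical treatment, with DMSO serving as negative control and baseline for bidirectional analysis.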

[14] = read-out: Urokinase-type plasminogen activator receptor (uPAR), PLAUR (gene 5329); test: BSK_CASM3C_uPAR: BioMAP Diversity Plus: CASM3C Assay for Urokinase-type plasminogen activator receptor (uPAR) Biomarker Activity (AID 2283054); conditions: primary human coronary artery smooth muscle cells; actives raise or lower the signal;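 note: cell-surface uPAR protein level quantified by ELISA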
[15] = read-out: Vascular cell adhesion molecule 1 (VCAM1), VCAM1 (gene 7412); test: BSK_CASM3C_VCAM1: BioMAP Diversity Plus: CASM3C Assay for Vascular cell adhesion molecule 1 (VCAM1) Biomarker Activity (AID 2283055); conditions: primary human coronary artery smooth muscle cells; actives raise or lower the signal;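 note: VCAM-1 protein level quantified by ELISA on the cells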
[16] = read-out: Epidermal growth factor receptor (EGFR), EGFR (gene 1956); test: BSK_hDFCGF_EGFR: BioMAP Diversity Plus: hDFCGF Assay for Epidermal growth factor receptor (EGFR) Biomarker Activity (AID 2283057); conditions: primary human foreskin fibroblasts; actives raise or lower the signal
In short: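 Measured by ELISA: EGFR levels on primary human foreskin fibroblasts 24 h after chemical treatment, analysed relative to DMSO with bidirectional fitting.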

[17] = read-out: Interleukin-8 (IL8), CXCL8 (gene 3576); test: BSK_hDFCGF_IL8: BioMAP Diversity Plus: hDFCGF Assay for Interleukin-8 (IL8) Biomarker Activity (AID 2283058); conditions: primary human foreskin fibroblasts; actives raise or lower the signal
In short: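 Fibroblast monolayers (human foreskin, hDFCGF) received test chemical for 24 h before ELISA detection of IL-8; either increases or decreases relative to DMSO count as activity.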

[18] = BSK_hDFCGF_Proliferation: Cell Proliferation Assessment in the BioMAP Diversity Plus: hDFCGF Assay (AID 2283059); conditions: primary human foreskin fibroblasts;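 note: curves fitted for both rise and fall of signal versus DMSO baseline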
In short: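 Primary human foreskin fibroblasts, sub-confluent; […]; 10% TCA fix, 0.1% SRB stain, A560 total protein. Gain/loss fitted bidirectionally vs DMSO control.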

[19] = read-out: Macrophage colony-stimulating factor (MCSF), CSF1 (gene 1435); test: BSK_hDFCGF_MCSF: BioMAP Diversity Plus: hDFCGF Assay for Macrophage colony-stimulating factor (MCSF) Biomarker Activity (AID 2283060); conditions: primary human foreskin fibroblasts; actives raise or lower the signal
In short: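 fibroblasts (human foreskin, primary), 24 h post-dose; M-CSF by ELISA; bidirectional fit, DMSO = baseline.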

[20] = read-out: Collagen III, COL3A1 (gene 1281); test: BSK_hDFCGF_CollagenIII: BioMAP Diversity Plus: hDFCGF Assay for Collagen III Biomarker Activity (AID 2283056); conditions: primary human foreskin fibroblasts; actives raise or lower the signal
In short: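 Response relative to DMSO, fitted in both directions, reflects ELISA-measured collagen III in human primary skin fibroblasts 24 h after compound addition.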

Measured: AC50

ClC1=C(Cl)[C@]2(Cl)[C@H]3[C@H]([C@@H]4C=C[C@H]3C4)[C@@]1(Cl)C2(Cl)Cl
inactive: [1] | [11] | [12] | [16]
active: [2] 37.4 µM | [3] 34 µM | [4] 29 µM | [5] 32.6 µM | [6] 34 µM | [7] 34.3 µM | [8] 31.6 µM | [9] 31.7 µM | [10] 31.3 µM | [13] 19.3 µM | [14] 32 µM | [15] 38.9 µM | [17] 31.3 µM | [18] 5.71 µM | [19] 16.3 µM

c1ccc2c(c1)oc1ccccc12
not listed: [18]
inactive: all other assays above

O=Cc1ccco1
not listed: [18]
inactive: all other assays above

CCCCCOC(=O)c1ccccc1C(=O)OCCCCC
active: [11] 15.6 µM | [20] 3.97 µM | [19] 9.05 µM
not listed: [18]
inactive: all other assays above

COc1cc(C=O)cc2c1[C@H](COC(N)=O)[C@]1(OC(C)=O)ON2C[C@H]2[C@@H]1N2C(C)=O
active: [1] 2.11 µM | [2] 3.6 µM | [3] 1.18 µM | [4] 1.3 µM | [5] 3.91 µM | [6] 4.5 µM | [7] 0.485 µM | [8] 3.59 µM | [9] 4.54 µM | [10] 3.7 µM | [11] 0.224 µM | [12] 4.87 µM | [13] 1.19 µM | [14] 2.21 µM | [15] 4.5 µM | [20] 0.788 µM | [16] 0.0312 µM | [17] 2.73 µM | [19] 1.08 µM

CN(C)C(=O)Nc1ccc(Cl)cc1
not listed: [18]
inactive: all other assays above

O=C(Oc1ccc(Br)cc1)N1CCN2CCC1CC2
not listed: [18]
inactive: all other assays above

O=C(N[C@H](c1ccccc1)[C@@H]1CN2CCC1CC2)c1c(Cl)ccc(C(F)(F)F)c1Cl
active: [1] 29.7 µM | [5] 25 µM | [7] 25.2 µM | [13] 16.3 µM | [18] 26.5 µM
not listed: [20]
inactive: all other assays above

C[N+](C)(C)CC1CO1 (stereo unspecified)
not listed: [18]
inactive: all other assays above

CC(C)(C)C(O)(CCc1ccc(Cl)cc1)Cn1cncn1 (stereo unspecified)
not listed: [18]
inactive: all other assays above

ClCCOCCCl
not listed: [18]
inactive: all other assays above

Nc1ccc(Cl)cc1N
active: [7] 6.89 µM | [11] 5.73 µM | [15] 3.97 µM | [18] 11.2 µM | [19] 6.73 µM
not listed: [20]
inactive: all other assays above

c1ccc2c(c1)-c1cccc3cccc-2c13
active: [20] 16.4 µM
not listed: [18]
inactive: all other assays above

CC(C)(OOC(C)(C)c1ccccc1)c1ccccc1
active: [3] 28.8 µM | [7] 30.3 µM | [11] 32.1 µM | [12] 20 µM | [13] 37.9 µM | [17] 36.2 µM | [18] 14.9 µM
not listed: [20]
inactive: all other assays above
